Tb PFK inh: blocks T. brucei phosphofructokinase; Potency, µM (highest dose often 57.5 µM), for the others: top-dose activity, negative = inhibition, usual class: inhibitors; O15648; 330,000 tested, 0.17% active; T. brucei PFK, ADP-Glo luminescence;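 also: 0% = uninhibited 1x PFK enzyme wells and -100% = no-enzyme wells; nearly all actives have a fitted effect of over 60% in size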
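ADP-Glo luminescence quantified ADP after 45 min at room temperature, with 1.25 nM T. brucei PFK, 0.1 mM ATP and 0.5 mM fructose-6-phosphate in pH 8.0 TEA buffer. qHTS titrations up to 57 µM; curves classified by quality.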
PGK inhibitor: inhibitors of T. brucei phosphoglycerate kinase | Potency, µM (titrated, usually from 57.5 µM), for the others: top-dose activity change, negative = inhibition, most hits filed as inhibitors | PGK/GAPDH coupled, Kinase-Glo luminescence, 60 min | 380,000 tested, 0.043% active | P07378; also: nearly all actives have a fitted effect of over 60% in size
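Luminescent ATP detection (Kinase-Glo Plus) follows a 60-minute room-temperature incubation, with wells lacking PGK as controls. Buffer: 100 mM TEA (pH 7.6), 5 mM MgCl2, 0.01% Tween-20. Coupling enzyme GAPDH (100 nM final) supplies unstable 1,3-BPG in-well.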
Pin1 inh: blocks the human prolyl isomerase Pin1; 390,000 tested, 0.009% active; Potency, µM (doses to about 115 µM), for inactives: at the highest dose activity, negative = inhibition, hits mostly inhibitors; Pin1 FP peptide displacement, HiFluor488, 10 min; Q13526; active = well fitted inhibition curve with a large enough effect in the polarisation, with a control signal flat, not every such curve was filed as active; inconclusive = small, poorly fitted or top-dose-only effect, or effect the other way, or a change in a side signal; inactive = no such curve, though single readings can be large or run the other way; the % refers to the polarisation
Target sequence (Q13526 whole entry, looked up): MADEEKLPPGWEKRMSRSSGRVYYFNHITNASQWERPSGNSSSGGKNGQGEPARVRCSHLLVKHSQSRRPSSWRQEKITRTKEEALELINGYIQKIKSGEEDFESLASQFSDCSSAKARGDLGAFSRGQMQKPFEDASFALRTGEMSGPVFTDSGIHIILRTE
GLS inh: inhibitors of human glutaminase (GLS); 410,000 tested, 0.21% active; Potency, µM (titrated, usually from 45.5 µM), for inactives: at the top dose activity change, negative = inhibition, most hits filed as inhibitors; O94925; GLS enzymatic activity, qHTS titration
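hKGA in 45 mM KH2PO4 (pH 8.2), 0.02% Tween-20 with compound, then 1mM L-Glutamine (stock as added) plus glutamate oxidase/HRP/Amplex red coupling mix. Fluorescence read initially and after 30 min at RT; signal change reflects glutamate formation.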
VDR inh: inhibitors of human vitamin D receptor; Potency, µM, without a hit: max response, negative = inhibition, actives largely listed as inhibitors; VDR-SRC2-3 peptide fluorescence polarization, 2 h; P11473; 400,000 tested, 0.93% active; AID 504847
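The screen uses fluorescence polarization to detect compounds that interfere with recruitment of the SRC2-3 coactivator peptide to VDR; plates are read after 2 h at room temperature.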
Starred values were filed as active, the others as inactive; i = inactive; ? = inconclusive; . = no result given; ! = not confirmed by another sample. An excerpt weighted towards active compounds, which were near 1.1% of everything screened. Unless noted, calls follow the shape of the dose curve; as a rule, active = well fitted curve in the direction sought with a large enough effect; inconclusive = small, poorly fitted or top-dose-only effect, or another doubt; inactive = no such curve, though single readings can be large; an effect the other way counts as inactive or inconclusive. Unless noted, % is scaled to controls: 0 for no effect and ±100 for the full control effect; potency is read from the fitted curve at half-maximal effect.

SMILES | Tb PFK inh | PGK inhibitor | Pin1 inh | GLS inh | VDR inh
COc1ccc(CNc2cc(-c3cccnc3)ncn2)c(OC)c1 | . | . | . | . | 32µM*
COc1cc(/C=C/C(=O)c2ccc([N+](=O)[O-])o2)ccc1O | -9% | -3% | 0% | -1% | ?
c1nc(NCCN2CCOCC2)c2cc(-c3ccoc3)ccc2n1 | . | . | . | . | 45µM*
COc1ccc2c(c1)C(=O)[C@H](OC(=O)NCc1ccco1)[C@@H](c1ccc(OC)c(Br)c1)O2 | . | . | . | . | 56µM*
CCc1ccc(NCc2cc3cc4c(cc3n(CC(=O)Nc3ccccc3OC)c2=O)OCCO4)cc1 | . | 0% | 1% | -32% | -5%
Cc1ccc(C)c(N(C(=O)c2snc(C(N)=O)c2N)C(C(=O)NCC2CCCO2)c2cccs2)c1 (stereo unspecified) | -6% | i | 2% | 30% | 79µM*
Cc1cc(C)cc(NC(=O)Cn2nnc(C(=O)NCc3ccc(F)cc3)c2N)c1 | -21% | 0% | 7% | ? | 20µM*
COCCN(C(=S)Nc1c(C)cc(C)cc1C)C(C)c1cccnc1 (stereo unspecified) | ? | -6% | 1% | ? | 45µM*
O=C1CCC(c2ccccc2)c2ccccc21 (stereo unspecified) | . | -1% | 0% | 3% | -3%
COc1ccccc1CNC(=O)CSC1=NCCS1 | -15% | -3% | -5% | -1% | ?
COc1ccc(S(=O)(=O)CCC(=O)N2CCN(c3ccc([N+](=O)[O-])cc3)CC2)cc1 | 1% | -2% | 5% | 3% | 4%
COc1ccc(NCc2cc3ccc(OC)cc3n(CC(=O)Nc3ccc(C)c(C)c3)c2=O)cc1 | . | -2% | -5% | -6% | -6%
CN1CCN(Cc2cc(COCc3ccccc3)c3cccnc3c2O)CC1 | 17% | 0% | -11% | 4µM* | ?
CCCC(=O)Oc1c(Sc2ccc(C)cc2)c(C)nn1-c1ccccc1 | . | -16% | -9% | 9% | 18µM*
O=C(O)c1cccc2cccc(-c3c4ccc(=O)c(O)c-4oc4c(O)c(O)ccc34)c12 | . | 2.5µM* | . | 1.8µM* | ?
COc1ccc(C(=O)/C=C/c2ccc3c(c2)OCCO3)cc1 | 1% | -9% | 3% | -20% | -27%
COc1ccc(CNc2ccc3cc(S(=O)(=O)N4CCCCC4)ccc3n2)cc1 | . | 0% | 24% | 4% | 7%
Cc1cccc(S(=O)Cc2ccc(C(=O)NC3CCCCCC3)o2)c1 (stereo unspecified) | . | -4% | 1% | 3% | 6%
COc1ccc(CNC(=O)CN(c2ccccc2)S(=O)(=O)N(C)C)cc1 | -1% | -10% | -4% | 1% | 89µM*!
O=C(NC1CC(=O)N(c2ccccc2)C1)c1ccc(S(=O)(=O)N2CCCCC2)cc1 (stereo unspecified) | . | 6% | ? | 7% | -14%
COc1ccc(Br)cc1CNc1ccc(O)cc1 | -5% | -6% | ? | 43% | 25µM*
CCC(C(=O)NCCc1ccc(OC)c(OC)c1)n1nc(C)c2sc3ccccc3c2c1=O (stereo unspecified) | . | 1% | 19% | 7% | -4%
O=C(O)c1ccc(COc2ccc3c4c(c(=O)oc3c2)CCC4)o1 | -5% | ? | ? | 13µM* | 13%
O=C(Nc1ccc(F)cc1)N1CCOCC1 | -2% | 2% | ? | . | 14%
CC(O)CNc1nc2c(c(=O)n(Cc3cccc(Cl)c3)c(=O)n2C)n1C (stereo unspecified) | 0% | 11% | -4% | 0% | 0%
SMILES | Tb PFK inh | PGK inhibitor | Pin1 inh | GLS inh | VDR inh
C[C@H](NC(=O)OC(C)(C)C)c1nnc(SCc2c(F)cccc2Cl)o1 | . | i | -5% | -14% | 89µM*
O=C(O)c1ccc(N2C(=O)c3[nH]nc(-c4ccccc4)c3C2c2cccc(F)c2)cc1 (stereo unspecified) | . | 7% | -10% | ? | ?
COc1ccccc1C(=O)NNC(=O)c1cccc(C)c1 | -1% | -5% | 1% | ? | 71µM*
COc1ccc(Cn2cc(CN3CC(N4CCN(CCN(C)C)CC4)CS3(=O)=O)nn2)cc1 (stereo unspecified) | . | . | . | 0% | .
O=C(/C=C/c1ccccc1)/C=C/c1ccccc1 | -5% | 5% | 1% | 4% | 13µM*
COc1ccc(C(=O)NNC(=O)c2ccccn2)cc1 | 15µM* | ? | -3% | 0% | -13%
